Laboratory results published in the supplement of paper PMC6555819.

What follows are sequences tested on PPARg:RXRa (NR concentration 180 nM, RXRa partner concentration 90 nM) (assay: PBM binding z-score (relative to random genomic background probes); higher = stronger binding; sequences stand for … in GC…GCGATTGACAGCGTAGAATGAAGG).
Outline: (§1)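 Each nuclear receptor dimer, without ligand, was incubated for 1 h on custom Agilent 4×180K protein-binding microarrays. Binding was detected with antibodies against each partner (one per run), and scanned fluorescence was regression-normalized. The binding z-scores are referenced to random human genomic background probes.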

In order of falling PBM binding z-score:
1. CGAACTAGGTCAAGGGCAGTGAATCTCCGCACGC  8.03
2. ATCTCTAGGTAAAAGTTCAGTGGATCCCGAGGAT  7.94
3. TCTTGTAGATCAAAGGTTATGAAAGCCGAAGCCT  7.9
4. AACACAGGGTCACTAGGCCAGAGTAGGTACGAAT  7.72
5. ACTCGCAGGACAAAGGTCAGAGCTACGCCAGTGA  7.12
6. CGTCAAAGTTCAACTAAGGTAACGGAAAGCACGC  4.86
7. CGTCCAAGGTCATAGGAGGTCCGTGAAGACAGAT  4.52
8. AGTCAAGGTTCACTAGGTAACGTAAGATTCAGCT  4.38
9. CCGACTGGGGCAAGGTTAGCATAACGCACAGCCA  2.6
10. TCCTATAGGTAAACAGGTGAAAGTCCGTAAGTTA  1.63
11. GCATAGAGGTAATACAAGGTGAAAGTCCGATTGT  0.691
12. GCGACTGGGGCATCAGCCGGTTACCATAACTTAA  0.552
13. CCTATTAGTTGACCATAAGGGCTACCGAAGCTCG  0.355
14. GATACACGGTCAGCTAGAGGCCAGAGTATGGAAA  0.351
15. TCTTGTAGATCAATAGAGGTTAAGAATGTGCGCT  0.259
16. GCTTGTAGATCAAGATTAAGAAAGACTAAGCTAA  0.226
17. CCTAGCAGGCCCATCTGGGTCACTCAAGGCTTGA  0.158
18. CCTAGCAGGCCAATCTGCGTCACTCAAGGCTTGA  -0.41

Each sequence was assayed on PPARg:RXRa 270nM:90nM, anti-RXR (NR concentration 270 nM, RXRa partner concentration 90 nM) in the same assay as above.
Outline: as §1

In order of rising PBM binding z-score:
1. CCTAGCAGGCCAATCTGCGTCACTCAAGGCTTGA  -1.08
2. AGACCGAGGGCAATGAGTTGATAGCACGGGTGGC  -0.467
3. GCTTGTAGATCAAGATTAAGAAAGACTAAGCTAA  -0.333
4. GATACACGGTCAGCTAGAGGCCAGAGTATGGAAA  -0.323
5. GCTGCTAGTTCAGGTTGGTCAGCTAACGGGTACG  -0.127
6. TCGAGTAGGATACCAATGGGGCATTCAGCTTTCT  -0.0523
7. CCTATTAGTTGACCATAAGGGCTACCGAAGCTCG  0.0189
8. AGAATGACGTTACCAAAGATCAGGGAAACGCTTG  0.125
9. GCGACTGGGGCATCAGCCGGTTACCATAACTTAA  0.636
10. CCTAGCAGGCCCATCTGGGTCACTCAAGGCTTGA  0.743
11. GCATAGAGGTAATACAAGGTGAAAGTCCGATTGT  0.857
12. GCTTGGAGATCAAGGTTAAGAAAGACTAAGCTAA  0.864
13. TAGCCTAGGTCAGATCGGGCCACTATACGCTATA  0.87
14. ACTCGGAGGACCAAGGTCAGAGCTACGCCAGTGA  1.31
15. CAACCAAGGTGAACAAGGTCGTTGATTACTATTC  1.41
16. TCTTGTAGATCAATAGAGGTTAAGAATGTGCGCT  1.56
17. AGAACGAGGGCACGCTGAGTTGACAGCAGAGTAG  1.73
18. TAGCCTAGGTCATTCACGGGCCAGTATAGAAAGC  2.19
19. GATACCGGGTCAGCTAGAGGCCAGAGTATGGAAA  2.42
20. TAGCCTAGGTCATGCAGGGGCCAGTATAGAAAGC  2.44
21. TCCTATAGGTAAACAGGTGAAAGTCCGTAAGTTA  2.96
22. CCGACTGGGGCAAGGTTAGCATAACGCACAGCCA  3.06
23. ATCGAAAGGTCGAGGTGGGTATAGAGAAAGGGAA  3.11
24. CCTAGTTAGTCAGGAGGTCACACACCGGATATGA  3.19
25. AGTCAAGGTTCACTAGGTAACGTAAGATTCAGCT  4.46
26. CCGAGTAGGTTATGGGGCATCCAGGCAACGGTGA  4.52
27. CGAATTAGGTCAGAACAGGACAGTGAAGGATGAT  4.59
28. CGTCCAAGGTCATAGGAGGTCCGTGAAGACAGAT  5.1
29. TGAACGAGGTTAAAGATCAGGGAACGTGGCGTCG  5.68
30. CGTCAAAGTTCAACTAAGGTAACGGAAAGCACGC  5.75
31. AACACAGGGTCACTAGGCCAGAGTAGGTACGAAT  6.51
32. CCTTACGGGTCACGAGGTTATAGCACGACGAGCG  6.6
33. CGAACTAGGTCATCGACAGGACAGTGAATAGTAA  6.6
34. CGAACTAGGTCAAGGGCAGTGAATCTCCGCACGC  6.75
35. ACTCGCAGGACAAAGGTCAGAGCTACGCCAGTGA  6.87
36. ACTCGGAGGACAAAGGTCAGACCTACGCCAGTGA  6.95
37. CAAACTAGGTCACGAAAGGTCCAAGTCGAATGAC  7.44
38. ATCTCTAGGTAAAAGTTCAGTGGATCCCGAGGAT  7.5
39. TCTTGTAGATCAAAGGTTATGAAAGCCGAAGCCT  7.7
40. CCTCCTGGGCCAAAGGTCATTGATTCCAATGCTC  8.76

What follows are sequences tested on PPARg:RXRa 30nM:10nM, anti-RXR (NR concentration 30 nM, RXRa partner concentration 10 nM) in the same assay as above.
Outline: as §1

In order of rising PBM binding z-score:
1. CCTAGCAGGCCAATCTGCGTCACTCAAGGCTTGA  -1.19
2. CCTAGCAGGCCCATCTGGGTCACTCAAGGCTTGA  -0.909
3. GCTGCTAGTTCAGGTTGGTCAGCTAACGGGTACG  -0.906
4. AGACCGAGGGCAATGAGTTGATAGCACGGGTGGC  -0.824
5. GCGACTGGGGCATCAGCCGGTTACCATAACTTAA  -0.73
6. GATACACGGTCAGCTAGAGGCCAGAGTATGGAAA  -0.383
7. GCTTGTAGATCAAGATTAAGAAAGACTAAGCTAA  -0.252
8. TAGCCTAGGTCAGATCGGGCCACTATACGCTATA  -0.128
9. CAACCAAGGTGAACAAGGTCGTTGATTACTATTC  0.118
10. AGAATGACGTTACCAAAGATCAGGGAAACGCTTG  0.189
11. AGAACGAGGGCACGCTGAGTTGACAGCAGAGTAG  0.191
12. CCTATTAGTTGACCATAAGGGCTACCGAAGCTCG  0.219
13. GCTTGGAGATCAAGGTTAAGAAAGACTAAGCTAA  0.225
14. ACTCGGAGGACCAAGGTCAGAGCTACGCCAGTGA  0.277
15. TAGCCTAGGTCATTCACGGGCCAGTATAGAAAGC  0.448
16. GCATAGAGGTAATACAAGGTGAAAGTCCGATTGT  0.448
17. GATACCGGGTCAGCTAGAGGCCAGAGTATGGAAA  0.487
18. TCGAGTAGGATACCAATGGGGCATTCAGCTTTCT  0.785
19. CCGACTGGGGCAAGGTTAGCATAACGCACAGCCA  0.844
20. TAGCCTAGGTCATGCAGGGGCCAGTATAGAAAGC  0.917
21. ATCGAAAGGTCGAGGTGGGTATAGAGAAAGGGAA  1.17
22. CCTAGTTAGTCAGGAGGTCACACACCGGATATGA  1.24
23. CGTCCAAGGTCATAGGAGGTCCGTGAAGACAGAT  1.5
24. AGTCAAGGTTCACTAGGTAACGTAAGATTCAGCT  1.58
25. CCGAGTAGGTTATGGGGCATCCAGGCAACGGTGA  1.97
26. CGTCAAAGTTCAACTAAGGTAACGGAAAGCACGC  1.99
27. CGAATTAGGTCAGAACAGGACAGTGAAGGATGAT  2.05
28. TCTTGTAGATCAATAGAGGTTAAGAATGTGCGCT  2.73
29. AACACAGGGTCACTAGGCCAGAGTAGGTACGAAT  2.84
30. CCTTACGGGTCACGAGGTTATAGCACGACGAGCG  3.13
31. TCCTATAGGTAAACAGGTGAAAGTCCGTAAGTTA  3.27
32. CGAACTAGGTCATCGACAGGACAGTGAATAGTAA  3.86
33. TGAACGAGGTTAAAGATCAGGGAACGTGGCGTCG  4.28
34. CGAACTAGGTCAAGGGCAGTGAATCTCCGCACGC  4.74
35. CAAACTAGGTCACGAAAGGTCCAAGTCGAATGAC  4.78
36. ACTCGGAGGACAAAGGTCAGACCTACGCCAGTGA  4.94
37. ACTCGCAGGACAAAGGTCAGAGCTACGCCAGTGA  5.49
38. TCTTGTAGATCAAAGGTTATGAAAGCCGAAGCCT  7.23
39. ATCTCTAGGTAAAAGTTCAGTGGATCCCGAGGAT  7.58
40. CCTCCTGGGCCAAAGGTCATTGATTCCAATGCTC  10.1
